Screening data deposited in PubChem by several laboratories.
Rows were chosen to be rich in hits. Some 5.4% of all compounds tested hit in one or more screens of this group.
beta cell repl = inducers of MIN6 beta-cell proliferation, primary screen, ATP luminescence, uHTS | MIN6 cells proliferation, ATPlite luminescence, 48 h; cells starved in 0.2% serum; 100% = growth in 10% serum | proliferation, % at 10 µM | hit rate 0.29% among 330,000;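 active = compounds whose signal lies at least 3.5 SD above the mean of all wells on their plate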;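 also: 0% = DMSO-treated cells in low-serum medium and 100% = 10% serum control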
M18AAP inhibitor = PfM18AAP inhibitors, malaria aminopeptidase, primary screen, biochemical, QFRET, recombinant enzyme; M18 aspartyl aminopeptidase (Plasmodium falciparum 3D7); H-Glu-NHMec fluorogenic cleavage; inhibition, % at 7.35 µM; hit rate 1.2% among 290,000;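 active = inhibition above the campaign mean inhibition over all tested compounds plus 3 SD, cut at about 28% in these data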;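 also: 0% = plate median of test compound wells and 100% = 2 mM ZnCl2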
GASC-1 inh = inhibitors of GASC-1 histone demethylase, primary screen, biochemical, fluorescence, DELFIA europium; Lysine-specific demethylase 4C (Homo sapiens), Q9H3R0; GST-JMJD2C(1-420) H3K9me3 demethylation; inhibition, % at 2.35 µM; hit rate 0.069% among 330,000; AID 2099, 2009;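 active = more than half of a compound's replicate wells show inhibition beyond 50%, single wells judged on their own value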;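 also: signal counts dimethyl H3K9 product captured on neutravidin plate; 0% = median of DMSO wells and 100% = 0.3 times that DMSO median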
Target sequence (Q9H3R0 1-420 limits assumed): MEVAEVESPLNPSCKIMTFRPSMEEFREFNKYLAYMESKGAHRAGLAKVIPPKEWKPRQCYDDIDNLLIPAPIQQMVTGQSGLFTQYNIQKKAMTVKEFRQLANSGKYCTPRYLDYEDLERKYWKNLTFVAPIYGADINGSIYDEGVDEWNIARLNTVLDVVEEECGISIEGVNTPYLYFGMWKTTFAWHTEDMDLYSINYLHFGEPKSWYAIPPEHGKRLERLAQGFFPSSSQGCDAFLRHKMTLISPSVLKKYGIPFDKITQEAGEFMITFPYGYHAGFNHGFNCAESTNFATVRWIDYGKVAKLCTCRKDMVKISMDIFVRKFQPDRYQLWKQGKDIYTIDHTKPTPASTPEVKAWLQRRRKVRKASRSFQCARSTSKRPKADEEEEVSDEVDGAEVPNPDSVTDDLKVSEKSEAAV
ALR inh = inhibitors of human ALR sulfhydryl oxidase, primary screen, biochemical, H2O2 detection, HRP-luminol luminescence, single point; FAD-linked sulfhydryl oxidase ALR (Homo sapiens), P55789; purified ALR, DTT oxidation; inhibition, % (concentration not given with the values); hit rate 3.8% among 290,000;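 active = mean replicate inhibition above about 79%, with every replicate also reaching it, limit read from the data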
Target sequence (P55789 whole entry, looked up): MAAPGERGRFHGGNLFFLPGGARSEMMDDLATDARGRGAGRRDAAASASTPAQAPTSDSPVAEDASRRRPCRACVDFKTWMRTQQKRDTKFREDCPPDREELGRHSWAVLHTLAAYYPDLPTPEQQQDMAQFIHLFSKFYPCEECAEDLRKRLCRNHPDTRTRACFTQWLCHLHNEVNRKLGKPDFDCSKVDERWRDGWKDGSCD
Granule exo inh = LAMP-1 surface exposure blockers, TALL-104 cells – cell-based, flow cytometry, MLPCN library, primary screen; hit rate 0.66% among 360,000; TALL-104 LAMP-1 surface exposure; cells stimulated with thapsigargin and PMA; inhibition, % at 10 µM;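 active = inhibition above about 55%, limit read from the data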
SMARCA2 act = SMARCA2 (BRM) function activators, primary screen, cell-based, luminescence, high throughput | hit rate 1% among 370,000 | activation, % at 9.1 µM | AID 652017, 2013 | MG213 cells, MMTV-luciferase reporter, dexamethasone, overnight; in the data active = activation above about 7.8%;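 also: 0% = vehicle wells and 100% = reference activator wells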
* marks the source's active call; other numbers are inactive results; x = no result given.

SMILES	beta cell repl	M18AAP inhibitor	GASC-1 inh	ALR inh	Granule exo inh	SMARCA2 act
CCOc1ccc(-c2nc(CS(=O)(=O)CC(=O)NCc3ccc(F)cc3)c(C)o2)cc1	-3.5	4.0	-2.2	24.7	-5.9	2.1
CC(=O)Nc1ccc2c(c1)OCCO2	2.2	-7.0	3.2	x	6.0	-1.0
N#C/C(=C/c1ccc(N2CCCCC2)o1)C(=O)Nc1ccc2ccccc2c1	x	9.7	-5.9	x	62.7*	0.2
COc1cc(/C=N/NC(=O)CSc2n[nH]c(=O)[nH]c2=O)cc(OC)c1O	-2.4	14.1	-9.1	97.9*	-1.6	-4.1
COc1ccc(-n2nnc3c(SCC(=O)Nc4ccc5c(c4)OCCO5)ncnc32)cc1	-6.1	-4.9	-4.5	98.6*	x	x
C=CCc1c(C)nc(C)nc1N/N=C/c1ccc(N(C)C)cc1	1.9	25.8	-5.3	98.8*	-0.8	-0.9
Cn1c(=O)c2cc(S(=O)(=O)N3CCN(CCO)CC3)ccc2n(C)c1=O	x	x	x	x	x	-1.7
COc1ccccc1CNCC(O)Cn1c2ccccc2c2ccccc21 (configuration not stated)	-6.1	0.5	5.6	-19.0	86.7*	-0.7
COc1cc(-c2cc(C(=O)O)c3c(OC)c(OC)c(OC)cc3n2)ccc1O	-0.6	15.2	8.7	97.8*	-0.9	-1.2
COC(=O)[C@]12C[C@H](CC(=O)NCc3ccc(OC)c(OC)c3)C(=O)N(Cc3ccco3)C1=C[C@H](COCc1ccccc1)O[C@@H]2C	x	x	x	x	x	-1.3
CC(=O)Nc1ccc(NC(=O)Nc2cccc(Cl)c2)cc1	-0.1	-5.3	1.9	-3.5	-4.6	-0.4
COC(=O)C1CN(Cc2cn(Cc3ccccc3)nn2)CCS(=O)(=O)N1Cc1ccc(C)cc1 (configuration not stated)	x	x	x	x	x	-4.3
O=C(Nc1ccccc1F)c1ccc(Cn2cc(Cl)cn2)cc1	-0.1	4.3	-4.5	99.7*	1.3	3.4
COc1cc(/C=N/NC(=O)c2ccccc2)ccc1O	1.6	-1.0	6.6	99.8*	-0.3	6.9
COc1ccc(N=C2Sc3ccccc3[C@@H]3C[C@H]4[C@H](CON4C)CN23)c(OC)c1	x	x	x	x	x	1.6
Cc1cc(C)cc(N(CC(=O)NC2CCC(C)CC2)S(=O)(=O)c2ccc(C)c(C)c2)c1 (configuration not stated)	x	x	x	x	x	1.0
COc1ccc(Nc2nc(-c3cccs3)cs2)c(OC)c1	-2.0	7.9	7.3	46.9	0.2	5.6
CCN(CC)c1ccc(NC(=O)CN2CCN(CC(=O)Nc3ccc(F)cc3)CC2)cc1	-0.7	4.6	x	98.5*	1.4	4.2
O=C(O)c1nnsc1-c1csnn1	x	x	x	x	15.7	1.7
O=C1CSCN1c1ccc(Cl)c(Cl)c1	0.1	-3.1	-1.2	98.5*	23.7	2.4
CC(C)CN1C(=O)C[C@]2(C(=O)N(C)c3ccc(NC(=O)c4cc(F)ccc4F)cc32)C1c1ccccc1 (some centres not stated)	x	x	x	x	x	-2.6
O=S(=O)(c1ccc(Cl)s1)N1CCC(c2nc3ccccc3o2)CC1	x	x	x	x	x	-5.1
CSc1nc2[nH]ncc2c(=O)n1-c1ccccc1	-0.7	60.5*	44.8	-3.1	17.4	-3.6
O=c1c2ccccc2c(-c2n[nH]c(=S)o2)nn1Cc1ccccc1	0.7	-23.4	5.3	25.6	-6.2	0.4
COC(=O)[C@]12C[C@H](CC(=O)NCc3ccc(OC)c(OC)c3)C(=O)N(Cc3cccc4ccccc34)C1=C[C@H](C1CCCC1)O[C@@H]2C	x	x	x	x	x	-2.7
SMILES	beta cell repl	M18AAP inhibitor	GASC-1 inh	ALR inh	Granule exo inh	SMARCA2 act
S=C(NCc1ccccc1)C(=S)NCc1ccccc1	x	x	x	x	97.4*	-2.3
Cc1cccc(N2C(=O)C3C4C=CC(C4)C3C2=O)c1 (configuration not stated)	-2.0	-1.7	53.6*	-3.9	-1.6	1.3
CCc1ccc2cccc3c2c1N=CN3C	-2.5	x	-1.0	99.6*	18.4	-2.3
CCC(CC)c1nnc(NC(=O)COc2ccc3c(c2)OCO3)s1	-2.0	29.6*	-0.8	-65.2	-2.6	-2.7
CCCN(CCC)c1ccc(CC(=O)NC(C)Cc2ccccc2)cc1 (configuration not stated)	-5.7	5.0	-6.3	97.9*	8.4	2.6
N#C/C(=C/c1ccc(N2CCCCC2)o1)C(=O)Nc1ccc(Cl)cc1	-0.2	6.4	-0.8	-1.3	9.3	4.9
CCOc1ccc(C2/C(=C(/O)c3ccc4c(c3)CC(C)O4)C(=O)C(=O)N2CC2CCCO2)cc1 (configuration not stated)	3.8	2.7	43.7	-14.9	-0.1	-2.4
CC(C)N1C(=O)C2C(c3ccccc3O)NC(C)(C(=O)O)C2C1=O (configuration not stated)	-3.7	x	-7.1	89.1*	-2.5	0.5
CCCCCCCCN1C(=O)[C@@H](CC(=O)N2CCC(c3ccccc3)CC2)C[C@@]2(C(=O)OC)C1=C[C@H](C1CCCC1)O[C@@H]2C	x	x	x	x	x	3.7
Clc1cccc(Cl)c1Cn1c(-c2cccnc2Cl)nc2ccccc21	-2.1	0.2	52.1*	1.0	0.0	x
COc1ccc([N+](=O)[O-])cc1NCc1cccc([N+](=O)[O-])c1	-1.3	4.6	-5.1	35.6	9.0	-1.1
COc1nc(N)nc(NC(=O)c2cccs2)c1N=O	-6.5	x	-5.3	38.6	105.0*	6.7
Cc1cc(C)cc(NC(=O)N2CCN(Cc3nc4ccccc4c(=O)[nH]3)CC2)c1	x	x	x	x	x	-6.3
O=C1CC(NNc2ccccc2)C(=O)N1c1ccccc1 (configuration not stated)	0.0	-1.2	5.9	99.7*	1.2	-0.6
CC1(C(=O)O)CCC(C(=O)Nc2ccccc2O)C1(C)C (configuration not stated)	0.2	-15.3	-6.0	86.3*	10.8	-0.6
N=C1C(c2nc(-c3ccc(Cl)cc3)cs2)=C(O)CN1CCCN1CCOCC1	-6.2	1.1	-7.5	98.1*	3.8	1.8
CC(C)CC1(C)CNC(=O)NC1	x	x	x	x	-4.3	-2.4
Cn1nnc2c[n+](CC(=O)c3ccc4ccccc4c3)cc(Br)c21	-6.1	0.8	-2.1	4.4	10.3	0.8
CCn1c(-c2ccc(OC)c(OC)c2)n[nH]c1=S	-1.2	1.8	-1.0	x	5.7	0.9
O=C(NN1C(=O)/C(=C/c2cc([N+](=O)[O-])ccc2O)SC1=S)c1ccccc1O	-4.9	x	-0.2	80.8*	x	x
COC(=O)C1=C(C)N(C)C(=NCc2ccc(OC)cc2)NC1c1ccc(Cl)cc1 (configuration not stated)	x	x	x	x	x	-4.4
CCOC(=O)c1ccc(-n2c(CN3CCN(CC)CC3)nc3ccc([N+](=O)[O-])cc3c2=O)cc1	0.1	1.5	3.9	x	1.8	7.9*
